In the supplement of paper PMC7156485:
± gives the standard deviation of the averaged measurements.

system: HCC1569; assay: cell number relative to DMSO (% of DMSO); higher = more cells (less growth inhibition / toxicity); conditions: concentration: 10 µM; 24 h
Outline: (§1)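 For HCC1569 and TDF cells, compounds at 10 µM were applied for 24 h at 37 °C in triplicate in 384-well plates. Cells were fixed in 3.7% formaldehyde, stained for H1.0 and with DAPI, and imaged at ×10 over six fields per well. The endpoint, H1.0 nuclear intensity or cell number, is shown as percent of the plate control using the median of replicates. Positional effects were smoothed for HCC1569 only.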
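Note: TDF denotes transformed human dermal fibroblasts of mesenchymal origin.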

Compound	cell number
c1cncc(C2CCCCN2)c1 (racemic)	102
CC(C)(C)NCC(O)c1ccccc1Cl (stereo not given) [Tulobuterol]	111
Br.CN1C2CC(OC(=O)C(CO)c3ccccc3)CC1C1OC12 (single isomer, unassigned; (-)) [(-)-Scopolamine hydrobromide]	100
CCCN1CCCC(c2cccc(O)c2)C1.Cl (stereo not drawn) [R(+)-3PPP hydrochloride]	104
CC1OC(C[N+](C)(C)C)CC1O.[Cl-] (racemic)	102
Cc1cc(C2CCCN2C)on1 (stereo not given)	102
Br.CN1CCc2cc(O)cc3c2C1Cc1ccc(O)c(O)c1-3 (stereo not drawn) [R(-)-2,10,11-Trihydroxyaporphine hybrobromide]	99
COC(=O)C(N)CCCN=C(N)N[N+](=O)[O-].Cl [NG-Nitro-L-arginine methyl ester hydrochloride]	103
COc1cc(C=C(C#N)C#N)cc(O)c1O [Tyrphostin AG 34]	102
CN1CC(NS(=O)(=O)N(C)C)CC2c3cccc4c3c(cn4C)CC21 (stereo not given) [Mesulergine]	100
Br.CCCN(CCC)C1CCc2cccc(O)c2C1 (stereo not drawn) [R-(+)-8-Hydroxy-DPAT hydrobromide]	99.2
Br.COc1c2c(cc3c1OCO3)CCN(C)C2 [Hydrocotarnine HBr]	102
Br.C#CCOC(=O)C1=CCCN(C)C1 [Arecaidine propargyl ester hydrobromide]	100
CC(N)Cc1cnc[nH]1.Cl.Cl (stereo not drawn) [Histamine, R(-)-alpha-methyl-, dihydrochloride]	97.4
O=c1[nH]c2ccccc2n1CCCN1CCC(n2c(=O)[nH]c3cc(Cl)ccc32)CC1 [Domperidone]	97.7
C=CCN1CCC23c4c5ccc(O)c4OC2C(=O)CCC3(O)C1C5 (stereo not given) [Naloxone]	98.5
CCN1CC2(COC)C(O)CC(OC)C34C5CC6(O)C(OC)C(O)C(OC(C)=O)(C5C6OC(=O)c5ccccc5)C(C(OC)C23)C14 (stereo not given) [Aconitine]	99.9
CC(C)NCC(O)c1ccc(N)c(C#N)c1 (stereo not given) [Cimaterol]	103
CC1=CC(=O)C2=C(C)CC(O)C3C(C)C(=O)OC3C12 (stereo not given) [Austricin]	101
CCn1cnc2c(Nc3cccc(Cl)c3)nc(NC3CCCCC3N)nc21 (stereo not given)	54
CCC(CO)NC(=O)C1C=C2c3cccc4c3c(cn4C)CC2N(C)C1.O=C(O)C=CC(=O)O (stereo not given) [Methysergide maleate]	101 ± 2.7
CCCCCC=CCC=CCCCCCCCC(=O)NCCO [Anandamide (18:2,n-6)]	100
CC(C)CC(NP(=O)([O-])OC1OC(C)C(O)C(O)C1O)C(=O)NC(Cc1c[nH]c2ccccc12)C(=O)[O-].[Na+].[Na+] (stereo not given) [Phosphoramidon disodium]	99.6
NC(=O)CI [Iodoacetamide]	47.9
NC(=O)CN1CC(O)CC1=O (stereo not given) [Oxiracetam]	101
CC1OC1P(=O)([O-])[O-].[Na+].[Na+] (stereo not given) [Phosphomycin disodium]	100
CN1C2CC(OC(=O)C(CO)c3ccccc3)CC1C1OC12 (stereo not given) [Scopolamine]	102

system: TDF; assay: as above; conditions: concentration: 10 µM; 24 h
Outline: as §1

Compound	cell number
CCN(C)C(=O)Oc1cccc(C(C)N(C)C)c1 (stereo not given) [Rivastigmine]	114
COc1ccc2c(c1O)-c1c(OC)c(OC)cc3c1C(C2)N(C)CC3.Cl (single isomer, unassigned; (+)) [(+)-Isocorydine hydrochloride]	107
CN1CC(C(=O)NC2(C)OC3(O)C4CCCN4C(=O)C(Cc4ccccc4)N3C2=O)CC2c3cccc4[nH]cc(c34)CC21.CS(=O)(=O)O (stereo not given) [Dihydroergotamine mesylate]	102
COC1CC(CC2CCC(C)C(C(C)C(=O)[O-])O2)OC2(OC(C)(C3CCC(C)(C4OC(C5OC(O)(CO)C(C)CC5C)CC4C)O3)CC2C)C1C.[Na+] (stereo not given) [Nigericin]	68.8
C=C1C(C)C2C(Cc3ccccc3)NC(=O)C23OC(=O)C=CC(O)CCCC(C)CC=CC3C1O (stereo not given) [Cytochalasin B]	63.7
CCN(CC)C(=O)NC1C=C2c3cccc4[nH]cc(c34)CC2N(C)C1 (stereo not drawn) [S-(-)-Lisuride]	105
C=CCN1CC(C(=O)N(CCCN(C)C)C(=O)NCC)CC2c3cccc4[nH]cc(c34)CC21 (stereo not given) [Cabergoline]	102
CCC(C(N)=O)N1CCCC1=O (stereo not given) [Levetiracetam]	105
Cc1sc2c(c1C)C(c1ccc(Cl)cc1)=N[C@@H](CC(N)=O)c1nnc(C)n1-2	67.9
CC1=C2C(=O)C3C(CC=C4CC(O)CCC43C)C2CCC12OC1CC(C)CNC1C2C (stereo not given) [Jervine]	104
NC(Cn1oc(=O)[nH]c1=O)C(=O)O (stereo not given) [Quisqualic acid]	94.9
c1cncc(C2CCCCN2)c1 (racemic)	110
CC(C)(C)NCC(O)c1ccccc1Cl (stereo not given) [Tulobuterol]	101
Br.CN1C2CC(OC(=O)C(CO)c3ccccc3)CC1C1OC12 (single isomer, unassigned; (-)) [(-)-Scopolamine hydrobromide]	104
CCCN1CCCC(c2cccc(O)c2)C1.Cl (stereo not drawn) [R(+)-3PPP hydrochloride]	106
CC1OC(C[N+](C)(C)C)CC1O.[Cl-] (racemic)	101
Cc1cc(C2CCCN2C)on1 (stereo not given)	102
Br.CN1CCc2cc(O)cc3c2C1Cc1ccc(O)c(O)c1-3 (stereo not drawn) [R(-)-2,10,11-Trihydroxyaporphine hybrobromide]	113
COC(=O)C(N)CCCN=C(N)N[N+](=O)[O-].Cl [NG-Nitro-L-arginine methyl ester hydrochloride]	109

Compound	cell number
COc1cc(C=C(C#N)C#N)cc(O)c1O [Tyrphostin AG 34]	97.9
CN1CC(NS(=O)(=O)N(C)C)CC2c3cccc4c3c(cn4C)CC21 (stereo not given) [Mesulergine]	103
Br.CCCN(CCC)C1CCc2cccc(O)c2C1 (stereo not drawn) [R-(+)-8-Hydroxy-DPAT hydrobromide]	90.1
Br.COc1c2c(cc3c1OCO3)CCN(C)C2 [Hydrocotarnine HBr]	107
Br.C#CCOC(=O)C1=CCCN(C)C1 [Arecaidine propargyl ester hydrobromide]	98.1
CC(N)Cc1cnc[nH]1.Cl.Cl (stereo not drawn) [Histamine, R(-)-alpha-methyl-, dihydrochloride]	102
O=c1[nH]c2ccccc2n1CCCN1CCC(n2c(=O)[nH]c3cc(Cl)ccc32)CC1 [Domperidone]	98.7
C=CCN1CCC23c4c5ccc(O)c4OC2C(=O)CCC3(O)C1C5 (stereo not given) [Naloxone]	96.7
CCN1CC2(COC)C(O)CC(OC)C34C5CC6(O)C(OC)C(O)C(OC(C)=O)(C5C6OC(=O)c5ccccc5)C(C(OC)C23)C14 (stereo not given) [Aconitine]	97.3
CC(C)NCC(O)c1ccc(N)c(C#N)c1 (stereo not given) [Cimaterol]	108
CC1=CC(=O)C2=C(C)CC(O)C3C(C)C(=O)OC3C12 (stereo not given) [Austricin]	97.7
CCn1cnc2c(Nc3cccc(Cl)c3)nc(NC3CCCCC3N)nc21 (stereo not given)	13.5
CCC(CO)NC(=O)C1C=C2c3cccc4c3c(cn4C)CC2N(C)C1.O=C(O)C=CC(=O)O (stereo not given) [Methysergide maleate]	97.1 ± 7
CCCCCC=CCC=CCCCCCCCC(=O)NCCO [Anandamide (18:2,n-6)]	108
CC(C)CC(NP(=O)([O-])OC1OC(C)C(O)C(O)C1O)C(=O)NC(Cc1c[nH]c2ccccc12)C(=O)[O-].[Na+].[Na+] (stereo not given) [Phosphoramidon disodium]	110
NC(=O)CI [Iodoacetamide]	33.8
NC(=O)CN1CC(O)CC1=O (stereo not given) [Oxiracetam]	111
CC1OC1P(=O)([O-])[O-].[Na+].[Na+] (stereo not given) [Phosphomycin disodium]	91.3
CN1C2CC(OC(=O)C(CO)c3ccccc3)CC1C1OC12 (stereo not given) [Scopolamine]	105
